{"source": "PubChem BioAssay AID881", "about": "(National Center for Advancing Translational Sciences (NCATS), 2007)", "note": "Values joined by “and” are separate entries in the source; they are usually repeats but may differ in a detail not shown here. Equal values may be shown once. Screen size: about 110,000 compounds; about 610 (0.55%) were called active. About 3% were inconclusive and are not listed. The full list was thinned out, with actives kept by preference. A number with no mark means an inactive call. The call rests on the fitted dose curve; in most records, active means well fitted inhibition curve with a large enough effect; inconclusive means small, poorly fitted or top-dose-only effect; inactive means no such curve, though single readings can be large or run the other way. On the % scale 0 is the no-effect control and ±100 the full control effect; potency means the concentration at half of the fitted maximal effect."}
{"molecular_target": "Polyunsaturated fatty acid lipoxygenase ALOX15B (Homo sapiens) (UniProt O15296)", "sequence (O15296 whole entry, looked up)": "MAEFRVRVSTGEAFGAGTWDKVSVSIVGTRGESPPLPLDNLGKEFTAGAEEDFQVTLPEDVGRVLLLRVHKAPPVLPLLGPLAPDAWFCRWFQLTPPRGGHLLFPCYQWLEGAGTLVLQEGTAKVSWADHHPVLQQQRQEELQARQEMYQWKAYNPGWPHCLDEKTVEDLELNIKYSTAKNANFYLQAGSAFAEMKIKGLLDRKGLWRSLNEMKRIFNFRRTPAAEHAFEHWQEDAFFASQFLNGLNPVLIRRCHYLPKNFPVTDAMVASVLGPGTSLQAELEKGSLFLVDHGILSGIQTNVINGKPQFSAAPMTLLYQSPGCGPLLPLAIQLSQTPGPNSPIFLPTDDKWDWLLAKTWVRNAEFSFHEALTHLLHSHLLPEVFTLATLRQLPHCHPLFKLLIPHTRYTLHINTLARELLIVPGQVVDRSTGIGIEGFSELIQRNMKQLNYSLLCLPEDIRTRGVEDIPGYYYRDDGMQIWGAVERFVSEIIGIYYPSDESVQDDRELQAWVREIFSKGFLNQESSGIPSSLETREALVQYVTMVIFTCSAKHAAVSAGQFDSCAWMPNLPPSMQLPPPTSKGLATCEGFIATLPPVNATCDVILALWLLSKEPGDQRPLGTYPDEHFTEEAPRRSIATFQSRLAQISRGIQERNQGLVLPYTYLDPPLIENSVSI", "experiment": "qHTS Assay for Inhibitors of 15-hLO-2 (15-human lipoxygenase 2); further: nearly all actives have a fitted effect of over 60% in size", "settings": "purified 15hLO-2, xylenol orange hydroperoxide absorbance; series mostly up to 57.1 µM; activity change, negative = inhibition: at the top concentration", "source_text": "Assay Overview: NIH Molecular Libraries Screening Centers Network [MLSCN] NIH Chemical Genomics Center [NCGC] MLSCN Grant: MH081283-01A1 PI Name: Holman, T.R., University of California, Santa Cruz Human lipoxygenase 15hLO-2 is a member of the closely related lipoxygenase family of enzymes which catalyze the site-specific oxidation of arachidonic acid to various hormone precursor molecules and as such is a candidate for drug development in a variety of disease areas, such as cancer and inflammation. Inhibition of 15hLO-2 activity was screened by utilizing arachidonic acid as a substrate. The extent of hydroperoxide product formation was measured by a secondary chromogenic reaction in which xylenol orange (XO, Sigma-Aldrich, cat. number 39,818-7) reacts with the ferric ions produced from the reaction between the hydroperoxide and ferrous ions. The Fe(III)-XO complex is characterized with red-shifted absorbance at 560 nm. A purified preparation of human 15hLO-2 was supplied by Professor Ted Holman, University of California, Santa Cruz.\nAssay Protocol: Buffer: 25 mM Hepes pH 7.5, 0.01% Triton X-100. Reagents/Controls: Buffer in columns 3 and 4 as negative control (no enzyme). Substrate solution: 45 uM arachidonic acid (Sigma-Aldrich, St. Louis, MO) final concentration dispensed throughout the plate. Enzyme: 50 nM 15hLO-2 final concentration in columns 1, 2, 5-48. Column 1 is neutral (100% activity). Column 2 contained pin-transferred titration of NDGA (nordihidroguaiaretic acid, Sigma-Aldrich, N 5023, top concentration 10 mM in DMSO, then 1:2 dilution in duplicate). (Dilution factor: 23 nL into 4 uL.) Chromogenic detection reagent (divalent iron/xylenol orange, Fe-XO): 200 uM xylenol orange plus 300 uM ferrous ammonium sulfate prepared freshly in 50 mM sulfuric acid. Assay Steps: Three uL of enzyme were dispensed to 1536-well Greiner black clear bottom plates. Compounds and controls (23 nL) were transferred via Kalypsys PinTool. The plates were incubated for 15 min at room temperature, and then 1 uL of substrate solution was added to start the reaction. After room temperature incubation for 90 minutes, 4 uL of Fe-XO solution was added to each well followed by a short spin (1000 rpm, 15 sec) and the plates were then incubated for 30 min. The absorbance at 405 and 573 nm were measured using ViewLux (Perkin-Elmer) High-throughput CCD imager and absorbance protocol settings. The 573-to-405 absorbance ratio was used to compute reaction progress."}
{"smiles": "COCc1cc(C(C)=O)ccc1OC", "activity change, negative = inhibition": "1.18%"}
{"smiles": "COc1cccc(OC)c1C(=O)Nc1ccc(N2CCCCC2)cc1", "activity change, negative = inhibition": "3.88%"}
{"smiles": "COc1ccc(OC)c(Nc2nc(-c3ccc(O)c(O)c3)cs2)c1", "Potency": "12.6 µM (active)"}
{"smiles": "CCc1c(O)nc(SCC(=O)Nc2ccccc2)n(C(C)CC)c1=O", "note": "(stereo not given)", "activity change, negative = inhibition": "-6.9%"}
{"smiles": "CCOC(=O)C1=C(C)c2ccccc2OC1(C)C(=O)OCC", "note": "(stereo not given)", "activity change, negative = inhibition": "0.734% [at 0.0915 µM]"}
{"smiles": "O=c1c2ccccc2nc2n1C(CSCc1ccccc1)CS2", "note": "(stereo not given)", "activity change, negative = inhibition": "-0.0852%"}
{"smiles": "Cc1nc2ccccc2c(=O)n1CCCn1ccnc1", "activity change, negative = inhibition": "9.49% [at 11.4 µM]"}
{"smiles": "Cc1ccc(-c2csc(NC(=O)c3cccs3)n2)cc1", "activity change, negative = inhibition": "27.2%"}
{"smiles": "CC(C)Nc1ncnc2c1nnn2Cc1ccccc1", "activity change, negative = inhibition": "-2.57%"}
{"smiles": "O=C(O)CSCc1ccc(C(=O)O)o1", "activity change, negative = inhibition": "2.71%"}
{"smiles": "N#C/C(=C\\c1ccccc1)c1n[nH]c(Cn2cncn2)n1", "activity change, negative = inhibition": "-7.73%"}
{"smiles": "C=CCSc1nc(Cc2ccc(Cl)cc2)nc2ccccc12", "activity change, negative = inhibition": "4.17%"}
{"smiles": "Cc1ccc2nc(CC(=O)c3ccc4ccccc4c3)c(=O)[nH]c2c1", "activity change, negative = inhibition": "-6.79% [at 11.4 µM]"}
{"smiles": "Oc1cc2c(cc1O)CN(C(=S)NCCc1ccc(Cl)cc1)CCC2", "Potency": "12.6 µM (active)"}
{"smiles": "O=C1OCCN1C(=O)[C@H]1[C@H](c2ccc(Cl)cc2)C(c2cccc(Cl)c2)=NN1c1ccc(Br)cc1", "activity change, negative = inhibition": "4.34% [at 0.0915 µM]"}
{"smiles": "COc1cc(C(=O)N2CCOCC2)cc(OC)c1OC", "activity change, negative = inhibition": "5.48% [at 0.0915 µM]"}
{"smiles": "CCOC(=O)N1CCC(Nc2c(NCCCN3CCN(CC)CC3)c(=O)c2=O)CC1", "activity change, negative = inhibition": "2.51%"}
{"smiles": "Cc1ccc(CC2(O)CCN(CCOc3ccc(O)cc3)CC2)cc1", "activity change, negative = inhibition": "15.1% [at 0.0915 µM]"}
{"smiles": "O=C1OCCN1C(=O)[C@H]1[C@H](c2ccc(F)cc2)C(c2ccccc2)=NN1c1ccc(Br)cc1", "activity change, negative = inhibition": "-15.7% [at 0.0915 µM]"}
{"smiles": "O=C(Nc1ccc(Sc2ccc(Br)cc2)cc1)c1ccco1", "activity change, negative = inhibition": "26.3%"}
{"smiles": "COc1cc(OC)cc(C(=O)NC(=S)N2CCN(c3ccc(C(F)(F)F)cc3[N+](=O)[O-])CC2)c1", "activity change, negative = inhibition": "-13%"}
{"smiles": "CCCC1NC(=O)NC(C)=C1C(=O)OCC", "note": "(stereo not given)", "activity change, negative = inhibition": "-5.77%"}
{"smiles": "CS(=O)(=O)N(CC(=O)Nc1ccc(F)cc1F)c1cccc([N+](=O)[O-])c1", "activity change, negative = inhibition": "-23%"}
{"smiles": "Cc1cccc(-c2cc(=O)c3cc(C)ccc3o2)c1", "activity change, negative = inhibition": "-4.12%"}
{"smiles": "COc1ccc(-c2c(C)cc3oc(=O)cc(-c4ccccc4)c3c2C)cc1C=O", "activity change, negative = inhibition": "-27.8% [at 0.0915 µM]"}
{"smiles": "O=C(O)c1cc2ccccc2c(=O)s1", "activity change, negative = inhibition": "1.13%"}
{"smiles": "CC(=O)N1CCN(c2ccc(NCc3ccc(C(C)C)cc3)cc2)CC1", "Potency": "12.6 µM (active)"}
{"smiles": "CC(C)NS(=O)(=O)c1ccc(NC(=O)C2CCCCC2)cc1", "activity change, negative = inhibition": "-5.18%"}
{"smiles": "COC(=O)CSc1nnc(-c2cccnc2)o1", "activity change, negative = inhibition": "3.28%"}
{"smiles": "COc1ccc(Nc2cc(=O)oc3ccccc23)cc1", "activity change, negative = inhibition": "-1.16%"}
{"smiles": "O=C1CSC2=NCN(c3ccccc3)CN12", "activity change, negative = inhibition": "1.46%"}
{"smiles": "Cc1ccnc(-n2sc3ccccc3c2=O)n1", "Potency": "7.94 µM (active)"}
{"smiles": "O=c1onc(-c2cccs2)n1Cc1ccccc1", "activity change, negative = inhibition": "-5.38%"}
{"smiles": "C=CC(=O)c1ccc2ccccc2c1", "Potency": "2 µM (active)"}
{"smiles": "COc1ccccc1N=C(C)C1=C(O)COC1=O", "activity change, negative = inhibition": "1.25%"}
{"smiles": "COc1ccc(Oc2c(Cl)cnn(-c3ccccc3)c2=O)cc1", "activity change, negative = inhibition": "-7.51%"}
{"smiles": "Cc1c(Br)cc(C(=O)N2CCCCCC2)c(C)c1C", "activity change, negative = inhibition": "3.77%"}
{"smiles": "CN=C1SC(CC(=O)Nc2ccc(C(=O)O)cc2)C(=O)N1C", "note": "(stereo not given)", "activity change, negative = inhibition": "7.34%"}
{"smiles": "Cn1nc(-c2ccccc2)c(-c2nc(-c3ccc(Cl)cc3)no2)c1Cl", "activity change, negative = inhibition": "-4.91%"}
{"smiles": "C=C(C)CSc1nnc(-c2ccc(C)cc2)n1N", "activity change, negative = inhibition": "-9.67%"}
{"smiles": "CNC(=O)c1nnc(Cc2ccc(Cl)cc2)o1", "activity change, negative = inhibition": "8.13%"}
{"smiles": "CC[C@@H]1Cc2cc(O)ccc2C2=C1c1ccc(O)cc1C[C@H]2CC", "Potency": "7.94 µM (active) and 3.55 µM (active)"}
{"smiles": "O=C(Nc1cc(C(F)(F)F)ccc1Cl)c1cc2nc3c(c(C(F)(F)F)n2n1)CCCC3", "activity change, negative = inhibition": "-8.67%"}
{"smiles": "CC(C)c1ccc(N2CCN(C(=O)c3ccccc3NC(=O)/C=C(\\C(=O)O)c3ccccc3)CC2)cc1", "activity change, negative = inhibition": "-27.6%"}
{"smiles": "CC(C)CCSc1ncnc2c1oc1nc3c(cc12)COC(C)(C)C3", "activity change, negative = inhibition": "13.4%"}
{"smiles": "CC1CCc2c(c3ccccc3[nH]c2=O)O1", "note": "(stereo not given)", "activity change, negative = inhibition": "7.66%"}
{"smiles": "O=C(NCc1ccc2c(c1)OCO2)C12CC3CC(CC(C3)C1)C2", "activity change, negative = inhibition": "-1.12%"}
{"smiles": "OCCN(Cc1ccccc1)Cc1ccc(Cl)cc1", "activity change, negative = inhibition": "-6.06%"}
{"smiles": "COc1ccc(-c2c(C)cc3oc(=O)cc(-c4ccccc4)c3c2C)cc1OC", "activity change, negative = inhibition": "-3.53% [at 0.0915 µM]"}
{"smiles": "Cc1nc(NC2=NC(C(=O)Nc3ccc(Cl)cc3)CC(=O)N2)nc2ccccc12", "note": "(stereo not given)", "activity change, negative = inhibition": "-5.2%"}
